Measurements published in PubChem BioAssay AID588651 (The Scripps Research Institute Molecular Screening Center, 2011).
Active and inactive are the calls of the source. Rule as the data show it: active = inhibition above about 65%; inactive = the rest.

system: Antitargets; assay: Fam108b inhibition by ABPP, late-stage follow-up, biochemical, gel-based ABPP, recombinant soluble Fam108b, HTS hits, complex proteome (AID 588651); conditions: FP-rhodamine labeling in proteome;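 also: Fam108b spiked into mouse brain membrane proteome; tested at 20 µM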

Question: For Fc1ccc2nc(Nc3nc4cc5c(cc4s3)OCO5)sc2c1, which outcome is on record?
Answer: The outcome was “inactive”.

Question: O=C(NN=Cc1ccc(O)cc1)c1cccc(NN=Cc2ccc(O)cc2)c1 was tested. Which outcome did it give?
Answer: The outcome was “active”.

Question: How did the outcome turn out when CCNc1ccc2noc3c2c1C(=O)c1ccccc1-3 was run?
Answer: Its outcome is “inactive”.

Question: For CCc1cc(C(Cc2ccc3ccccc3n2)=NO)c(O)cc1O, which outcome is on record?
Answer: Its outcome is “active”.

Question: COc1ccc(-c2csc3nc(-c4ccccc4OC)oc(=O)c23)cc1 was tested. Which outcome did it give?
Answer: The outcome was “inactive”.

Question: With O=C(Nc1ccc2[nH]c(=S)sc2c1)Nc1ccccc1F as the compound, how does the outcome read?
Answer: The outcome was “inactive”.

Question: Which outcome does the source give for CC1(C)CC(=O)C2=C(C1)c1c(ccc3ccccc13)NC2c1cc([N+](=O)[O-])cc([N+](=O)[O-])c1O (centres undefined) here?
Answer: Its outcome is “inactive”.

Question: Which outcome does the source give for Oc1ccc(C=NNc2ccnc3cc(Cl)ccc23)cc1O here?
Answer: The outcome was “inactive”.

Question: Which outcome does the source give for COc1cccc(C=NNc2nc(Nc3ccc([N+](=O)[O-])cc3)nc(N3CCCC3)n2)c1O here?
Answer: The outcome was “inactive”.

Question: For COc1ccc(C=NNC(=O)c2ccc(O)cc2)cc1CN1CCCc2ccccc21, which outcome is on record?
Answer: The outcome was “inactive”.

Question: For Cc1[nH]c2ccccc2c1C=NNC(=O)c1cccc(S(=O)(=O)Nc2cccc(C(F)(F)F)c2)c1, which outcome is on record?
Answer: Its outcome is “inactive”.

Question: With O=c1cc(-c2ccc(O)c(-c3c(O)cc(O)c4c(=O)cc(-c5ccc(O)cc5)oc34)c2)oc2cc(O)cc(O)c12 as the compound, how does the outcome read?
Answer: The outcome was “active”.

Question: How did the outcome turn out when O=C(Nc1ccc(F)cc1)Nc1ccc(N2CCCC2)c(S(=O)(=O)Nc2ccccc2Cl)c1 was run?
Answer: The outcome was “active”.

Question: For Oc1oc(-c2ccccc2Br)nc1C=Nc1ccccn1, which outcome is on record?
Answer: The outcome was “active”.

Question: For Cc1ccnc(N=Cc2nc(-c3ccccc3Br)oc2O)c1, which outcome is on record?
Answer: The outcome was “inactive”.

Question: O=C(NCC1CC1)c1ccc(Nc2nc3ccc(Br)cc3[nH]2)cc1 was tested. Which outcome did it give?
Answer: The outcome was “inactive”.

Question: CC1CCN(S(=O)(=O)c2ccc(C(=O)Nc3ccccc3-c3nc4ccccc4[nH]3)cc2)CC1 was tested. Which outcome did it give?
Answer: Its outcome is “inactive”.

Question: Nc1cc2nsnc2cc1Br was tested. Which outcome did it give?
Answer: Its outcome is “inactive”.

Question: Oc1cccc2cc3cccc(O)c3c(O)c12 was tested. Which outcome did it give?
Answer: The outcome was “active”.

Question: Oc1nc(Nc2cccc(Cl)c2)sc1/C=C1\C=Nc2ccccc21 was tested. Which outcome did it give?
Answer: Its outcome is “active”.

Question: With CCN(c1ccccc1)S(=O)(=O)c1ccc(NC(=O)c2nc(S(C)(=O)=O)ncc2Cl)cc1 as the compound, how does the outcome read?
Answer: The outcome was “inactive”.

Question: For Cc1ccc(C)c(-n2c3nc(=O)[nH]c(=O)c-3cc3cc([N+](=O)[O-])ccc32)c1, which outcome is on record?
Answer: The outcome was “inactive”.

Question: With Cc1cc(C(C#N)c2ccc(Cl)cc2)c(Cl)cc1NC(=O)c1cc(I)cc(I)c1O (centres undefined) as the compound, how does the outcome read?
Answer: Its outcome is “inactive”.

Question: Which outcome does the source give for CN(c1ccccc1)S(=O)(=O)c1ccc(NC(=O)c2ccc(-c3ccccc3)cc2)cc1 here?
Answer: Its outcome is “inactive”.

Question: How did the outcome turn out when COc1ccc(-c2csc3nc(-c4ccccc4F)oc(=O)c23)cc1 was run?
Answer: Its outcome is “inactive”.

Question: Which outcome does the source give for Cc1nc2scc(-c3ccc(Cl)cc3)c2c(=O)o1 here?
Answer: The outcome was “inactive”.

Question: Which outcome does the source give for CCN(CC)c1ccc(C2Nc3cccc4cccc(c34)N2)c(O)c1 here?
Answer: The outcome was “inactive”.

Question: For COc1cc2c(cc1NC(=S)Nc1cccc(C(F)(F)F)c1)oc1ccccc12, which outcome is on record?
Answer: Its outcome is “inactive”.

Question: O=C(CCCSc1ccccc1)Nc1nc(-c2ccco2)c(-c2ccco2)s1 was tested. Which outcome did it give?
Answer: Its outcome is “inactive”.

Question: CC1CCCCN1S(=O)(=O)c1ccc(C(=O)Nc2ccccc2-c2nc3ccccc3[nH]2)cc1 (centres undefined) was tested. Which outcome did it give?
Answer: The outcome was “inactive”.

Question: With O=C1NC(=S)/C(=C\c2ccc(-c3ccccc3Cl)o2)S1 as the compound, how does the outcome read?
Answer: The outcome was “inactive”.

Question: With Oc1ccc(C2Nc3cccc4cccc(c34)N2)c(O)c1 as the compound, how does the outcome read?
Answer: The outcome was “inactive”.

Question: Oc1ccc(C=NNc2ccnc3cc(Cl)ccc23)c(O)c1O was tested. Which outcome did it give?
Answer: The outcome was “active”.

Question: For CCc1ccc(S(=O)(=O)N=C2C=C(Sc3ncn[nH]3)C(=O)c3ccccc32)cc1, which outcome is on record?
Answer: The outcome was “inactive”.
